A collection of fitness landscapes (doi:10.1126/science.1257360)
Whole data set: some 140,000 sequences, median “enrichment ratio after two sorts for PhoP signalling” near 0, cut for the highest 2% near 11. The entries come from a sample that favours the highest values as a whole.

B1: PhoQ; a variant is named by its letters at X, in order, P23837 (parent)
chain: MKKLLRLFFPLSLRVRFLLATAAVVLVLSLAYGMVALIGYSVSFDKTTFRLLRGESNLFYTLAKWENNKLHVELPENIDKQSPTMTLIYDENGQLLWAQRDVPWLMKMIQPDWLKSNGFHEIEADVNDTSLLLSGDHSIQQQLQEVREDDDDAEMTHSVAVNVYPATSRMPKLTIVVVDTIPVELKSSYMVWSWFIYVLSANLLLVIPLLWVAAWWSLRPIEALAKEVRELEEHNRELLNPATTRELTSLVRNLNRLLKSERERYDKYRTTLTDLTHSLKTPLXXLQXXLRSLRSEKMSVSDAEPVMLEQISRISQQIGYYLHRASMRGGTLLSRELHPVAPLLDNLTSALNKVYQRKGVNISLDISPEISFVGEQNDFVEVMGNVLDNACKYCLEFVEISARQTDEHLYIVVEDDGPGIPLSKREVIFDRGQRVDTLRPGQGVGLAVAREITEQYEGKIVAGESMLGGARMEVIFGRQHSAPKDE

Variants of: B1
Test: enrichment ratio after two sorts for PhoP signalling (ratio (wild type AVST 3.29)); higher = more functional
Details: with PhoP (E. coli)
With HWIF the enrichment ratio was ≤ 0.25. For MFWN, the enrichment ratio was ≤ 0.25. AMSS was tested, and the enrichment ratio was 9.96. For WMWY, the enrichment ratio was ≤ 0.25. With SKLC the enrichment ratio was 12.6. SELC showed an enrichment ratio of 20.4. In the case of GTLC, the enrichment ratio is reported as 10. With SNLC the enrichment ratio was 11.3. For SFLC, the enrichment ratio was 4.52. With SLLC the enrichment ratio was 7.49. With SKKC the enrichment ratio was ≤ 0.25. With TTLC the enrichment ratio was 14.4. With SRLC the enrichment ratio was ≤ 0.25. LTLC was tested, and the enrichment ratio was ≤ 0.25. In the case of TPLC, the enrichment ratio is reported as ≤ 0.25. With SKTC the enrichment ratio was 11.1. In the case of VGMT, the enrichment ratio is reported as ≤ 0.25. NFAS was tested, and the enrichment ratio was ≤ 0.25. With AWLG the enrichment ratio was ≤ 0.25. In the case of PRVI, the enrichment ratio is reported as ≤ 0.25. For THYW, the enrichment ratio was ≤ 0.25. For ELGT, the enrichment ratio was ≤ 0.25. In the case of FGYD, the enrichment ratio is reported as ≤ 0.25. EVSM gave an enrichment ratio of 7.73. For SNNY, the enrichment ratio was 8.91. Variant SNNM has an enrichment ratio of 13.1. With YTNM the enrichment ratio was ≤ 0.25. In the case of SNRM, the enrichment ratio is reported as ≤ 0.25. SQNM showed an enrichment ratio of 1.65. In the case of SNGS, the enrichment ratio is reported as 9.33. In the case of SRGY, the enrichment ratio is reported as ≤ 0.25. With STNM the enrichment ratio was 11.4. For SNGM, the enrichment ratio was 15.3. With SLNM the enrichment ratio was ≤ 0.25. SNGY gave an enrichment ratio of 12.6. For SNGD, the enrichment ratio was ≤ 0.25. In the case of RSCE, the enrichment ratio is reported as ≤ 0.25. In the case of QIIS, the enrichment ratio is reported as ≤ 0.25. Work on TQLR yielded an enrichment ratio of 2.23. LNRD showed an enrichment ratio of 0.657. EFTP was tested, and the enrichment ratio was ≤ 0.25. With NIED the enrichment ratio was ≤ 0.25. Work on HGTL yielded an enrichment ratio of 6.22. Work on SDCM yielded an enrichment ratio of 17.2. In the case of MTCK, the enrichment ratio is reported as ≤ 0.25. For SYCM, the enrichment ratio was ≤ 0.25. Work on SECM yielded an enrichment ratio of 38.2. Variant SVCM has an enrichment ratio of 14.2. Work on SVCK yielded an enrichment ratio of 9.8. With MHCM the enrichment ratio was ≤ 0.25. For FDCM, the enrichment ratio was ≤ 0.25. With SPCM the enrichment ratio was ≤ 0.25. SRCM was tested, and the enrichment ratio was 9.77. With SVCE the enrichment ratio was 2.84. For MTCM, the enrichment ratio was 12.2. With KPWY the enrichment ratio was ≤ 0.25. With TYSW the enrichment ratio was ≤ 0.25. For HHAG, the enrichment ratio was ≤ 0.25. In the case of IFAS, the enrichment ratio is reported as ≤ 0.25. For MQIG, the enrichment ratio was ≤ 0.25. In the case of NTCM, the enrichment ratio is reported as ≤ 0.25. With RTCM the enrichment ratio was ≤ 0.25. With YHCM the enrichment ratio was ≤ 0.25. For FTCM, the enrichment ratio was 7.68. TTCM showed an enrichment ratio of 24.5. With LTCM the enrichment ratio was ≤ 0.25. With YTCM the enrichment ratio was 11.5. In the case of ITCM, the enrichment ratio is reported as 1. With SLCM the enrichment ratio was 16.9. WLCM was tested, and the enrichment ratio was ≤ 0.25. PLCM was tested, and the enrichment ratio was ≤ 0.25. STCM showed an enrichment ratio of 13.3. RMAR was tested, and the enrichment ratio was ≤ 0.25. With LPWH the enrichment ratio was ≤ 0.25. In the case of KMFP, the enrichment ratio is reported as ≤ 0.25. In the case of IDIW, the enrichment ratio is reported as ≤ 0.25. In the case of DRHH, the enrichment ratio is reported as ≤ 0.25. ITAF was tested, and the enrichment ratio was ≤ 0.25. In the case of TAVG, the enrichment ratio is reported as ≤ 0.25. In the case of TAMG, the enrichment ratio is reported as 17.2. In the case of YATV, the enrichment ratio is reported as ≤ 0.25. In the case of TAVC, the enrichment ratio is reported as 1.35. For TATV, the enrichment ratio was 13.6. TAMN gave an enrichment ratio of 59.7. In the case of KAMN, the enrichment ratio is reported as ≤ 0.25. TANV showed an enrichment ratio of 17.9. KATV was tested, and the enrichment ratio was ≤ 0.25. In the case of NAMN, the enrichment ratio is reported as ≤ 0.25. KANV was tested, and the enrichment ratio was ≤ 0.25. With YANV the enrichment ratio was ≤ 0.25. YFEP was tested, and the enrichment ratio was ≤ 0.25. In the case of NMRI, the enrichment ratio is reported as ≤ 0.25. In the case of YHGP, the enrichment ratio is reported as ≤ 0.25. For TWHF, the enrichment ratio was ≤ 0.25. In the case of LTFD, the enrichment ratio is reported as ≤ 0.25. HWNR was tested, and the enrichment ratio was ≤ 0.25. For WEAV, the enrichment ratio was ≤ 0.25. With KAMP the enrichment ratio was ≤ 0.25. With WWAY the enrichment ratio was ≤ 0.25. In the case of LLHT, the enrichment ratio is reported as ≤ 0.25. In the case of HMSL, the enrichment ratio is reported as ≤ 0.25. PQVE was tested, and the enrichment ratio was ≤ 0.25. For HHWE, the enrichment ratio was ≤ 0.25. TAMS showed an enrichment ratio of 7.61. Work on TAHF yielded an enrichment ratio of 10.3. With TAVA the enrichment ratio was ≤ 0.25. TAGF was tested, and the enrichment ratio was 13.2. IAGF was tested, and the enrichment ratio was ≤ 0.25. With LQQF the enrichment ratio was ≤ 0.25. For TAPV, the enrichment ratio was ≤ 0.25. YAGF was tested, and the enrichment ratio was ≤ 0.25. With LQQS the enrichment ratio was ≤ 0.25. With TAQS the enrichment ratio was 14.2. TAQF gave an enrichment ratio of 14. TAMV gave an enrichment ratio of 14.2. KVFQ was tested, and the enrichment ratio was ≤ 0.25. TFVR was tested, and the enrichment ratio was ≤ 0.25. For QGQK, the enrichment ratio was ≤ 0.25. PHIC was tested, and the enrichment ratio was ≤ 0.25. NSGR was tested, and the enrichment ratio was ≤ 0.25. SWSS was tested, and the enrichment ratio was ≤ 0.25. With AQVW the enrichment ratio was ≤ 0.25. With THPY the enrichment ratio was ≤ 0.25. In the case of NAAF, the enrichment ratio is reported as ≤ 0.25. For TAMF, the enrichment ratio was 19.6. With KAAF the enrichment ratio was ≤ 0.25. With TAVK the enrichment ratio was ≤ 0.25. For IAMF, the enrichment ratio was ≤ 0.25. Work on TAWI yielded an enrichment ratio of 10.7. Work on TAAF yielded an enrichment ratio of 18.4. In the case of YAMF, the enrichment ratio is reported as ≤ 0.25. TAWV was tested, and the enrichment ratio was 12.8. With DPRG the enrichment ratio was ≤ 0.25. In the case of GCCQ, the enrichment ratio is reported as 8.03. With NNVY the enrichment ratio was ≤ 0.25. In the case of MPPF, the enrichment ratio is reported as ≤ 0.25. In the case of QTGS, the enrichment ratio is reported as 0.628. SDDV showed an enrichment ratio of 0.265. WLTS was tested, and the enrichment ratio was ≤ 0.25. In the case of AVDH, the enrichment ratio is reported as ≤ 0.25. In the case of AVSI, the enrichment ratio is reported as 13.1. For AVCA, the enrichment ratio was 6.97. AVTG was tested, and the enrichment ratio was 11.3. In the case of AVMG, the enrichment ratio is reported as 2.13. In the case of AVVG, the enrichment ratio is reported as 11.2. With HSNG the enrichment ratio was ≤ 0.25. For ERPM, the enrichment ratio was ≤ 0.25. In the case of QHPH, the enrichment ratio is reported as ≤ 0.25. For LPHC, the enrichment ratio was ≤ 0.25. Variant QVDY has an enrichment ratio of 11.3. For QLCK, the enrichment ratio was ≤ 0.25. With LNHC the enrichment ratio was ≤ 0.25. With QLDN the enrichment ratio was ≤ 0.25. QLNM was tested, and the enrichment ratio was ≤ 0.25. QVDS gave an enrichment ratio of 1.54. In the case of TVDY, the enrichment ratio is reported as ≤ 0.25. With LVHC the enrichment ratio was 15. For FVDN, the enrichment ratio was ≤ 0.25. In the case of QVDN, the enrichment ratio is reported as 11.3. QLWM gave an enrichment ratio of 12.6. In the case of LLFG, the enrichment ratio is reported as ≤ 0.25. YKSC was tested, and the enrichment ratio was ≤ 0.25. GCVC was tested, and the enrichment ratio was ≤ 0.25. With HYNH the enrichment ratio was ≤ 0.25. With QRWG the enrichment ratio was ≤ 0.25. In the case of KSDH, the enrichment ratio is reported as ≤ 0.25. For QPWG, the enrichment ratio was ≤ 0.25. QADY was tested, and the enrichment ratio was 11.7. QSDA gave an enrichment ratio of 7.1. KADY was tested, and the enrichment ratio was ≤ 0.25. With QSDK the enrichment ratio was ≤ 0.25. QEDH was tested, and the enrichment ratio was ≤ 0.25. In the case of QSWG, the enrichment ratio is reported as 18. QSDS showed an enrichment ratio of 20.8. Variant QADS has an enrichment ratio of 3.89. Variant QSDH has an enrichment ratio of 18.9. QIRT was tested, and the enrichment ratio was ≤ 0.25. For QYHW, the enrichment ratio was ≤ 0.25. In the case of CPHF, the enrichment ratio is reported as ≤ 0.25. In the case of NKSG, the enrichment ratio is reported as ≤ 0.25. With VAGL the enrichment ratio was 1.62. For RRLA, the enrichment ratio was ≤ 0.25. In the case of QSDI, the enrichment ratio is reported as 14.8. In the case of QEAM, the enrichment ratio is reported as ≤ 0.25. Variant QSHF has an enrichment ratio of 9.45. QSGV was tested, and the enrichment ratio was 3.83. With QAAM the enrichment ratio was ≤ 0.25. QPDI was tested, and the enrichment ratio was ≤ 0.25. KNHV was tested, and the enrichment ratio was ≤ 0.25. Variant QSHI has an enrichment ratio of 15.9. For QSHV, the enrichment ratio was 11.3. Variant QSAM has an enrichment ratio of 14.5. In the case of KSDI, the enrichment ratio is reported as ≤ 0.25. With KSHI the enrichment ratio was ≤ 0.25. With SNHK the enrichment ratio was ≤ 0.25.
